The values that follow come from PubChem BioAssay AID1233 (SRMLSC, 2008).

Each structure is given as a SMILES string. Entries with a potency or affinity are not part of this list. Activity calls are given as the source filed them.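 The calls were made as follows: active = a dose-response curve fit returns a half-maximal inhibitory concentration, extrapolated values included; inactive = the fit returns no such concentration.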

This experiment concerns the target HMG-CoA reductase [Enterococcus faecalis] (UniProt Q9FD70). Briefly: class II HMG-CoA reductase inhibition potency – biochemical, Enterococcus faecalis, confirmation (AID 1233). As to conditions: purified E. faecalis HMGR, NADPH absorbance 340 nm kinetics; series mostly up to 100 µM.
Turning to `COc1ccccc1NC(=S)N1CCCc2ccccc21`, the outcome was inactive. On to `CC(=O)N1CCN(S(=O)(=O)c2ccc(C)c([N+](=O)[O-])c2)C1C(C)C` (stereo not drawn), for which the outcome was inactive. With `COc1ccc(N2CCN(C(=O)C3CCC(Cn4c(=S)[nH]c5ccccc5c4=O)CC3)CC2)cc1` (stereo not drawn), the result was inactive. The entry for `COc1ccc(-c2csc(N(CC3CCCO3)C(=O)c3ccco3)n2)cc1` (stereo not drawn) is “inactive”; for `O=C(c1cc([N+](=O)[O-])ccc1N1CCCCC1)N1CCc2ccccc21` it is “inactive”. The same measure for `O=C(Cn1cc(C(=O)C(F)(F)F)c2ccccc21)N1CCOCC1`: “inactive”; for `COc1ccc(CCNc2ccncn2)cc1`: “inactive”. The entry for `Cn1nnnc1SCC(=O)c1ccc(Br)s1` is “inactive”; for `COc1cc2c(cc1OC)C(C(=O)Nc1ccc3c(c1)OCCO3)C(c1cccnc1)N(C)C2=O` (stereo not drawn) it is “inactive”.

`COc1ccc2oc(=Nc3ccc(C(=O)O)cc3)c(C(=O)NCc3ccco3)cc2c1`: the outcome was inactive. The entry for `C=CCN1CCN(C(c2cc(OC)ccc2OC)c2nnnn2CC2CCCO2)CC1` (stereo not drawn) is “inactive”; for `COc1ccc(C(=O)/C=C/c2ccc(N3CCCCC3)c([N+](=O)[O-])c2)c(OC)c1` it is “inactive”. `Clc1ccc(NNc2ccnc3cc(Cl)ccc23)cc1`: the outcome was inactive. The entry for `CCOC(=O)c1c(NC(=O)CSc2nnc(C)s2)sc2c1CCC(CC)C2` (stereo not drawn) is “inactive”. The entry for `O=C(CNC(=O)c1ccc(S(=O)(=O)N2CCCC2)cc1)N/N=C/c1ccc(Cl)cc1` is “inactive”; for `COC(=O)C1C(c2ccc(N(C)C)cc2)C(C(=O)OC)S(=O)(=O)CS1(=O)=O` (stereo not drawn) it is “inactive”; for `COc1ccc(Cl)cc1NC(=O)CN(c1ccccc1)S(=O)(=O)N(C)C` it is “inactive”.

Consider `O=C(NCc1cccs1)c1cc2c(s1)CS(=O)(=O)C2`, for which the result was inactive. The entry for `[O-]C1=N/[N+](=C/c2ccc(Cl)c(Cl)c2)CC1` is “inactive”. The same measure for `CN(CC(=O)NCCc1ccccc1)S(=O)(=O)c1ccccc1`: “inactive”; for `Cc1ccc(S(=O)(=O)N2CCCCC2)cc1C(=O)N1CCN(c2ccccn2)CC1`: “inactive”. The same measure for `CCN(CC)S(=O)(=O)c1cccc(C(=O)Nc2cc(C)cc(C)c2)c1`: “inactive”.

For `Cc1ccc(S(=O)(=O)N2CCN(C(=O)CSc3nnc(-c4ccco4)o3)CC2)cc1`, the outcome was inactive.

For the molecule `COc1ccccc1N(CC(O)CN(c1ccccc1)S(C)(=O)=O)S(=O)(=O)c1ccccc1` (stereo not drawn), the molecule was called inactive. Take `Cn1c(=O)c(C(=O)CSc2ccccc2)c(N)n(Cc2ccccc2)c1=O`: the outcome was inactive. Take `COc1cc2c(cc1OC)CN(C(C)C(=O)N1CCc3ccccc31)CC2` (stereo not drawn): the molecule was called inactive. The entry for `CCCn1c(C(O)c2ccc(OC)cc2)nc2ccccc21` (stereo not drawn) is “inactive”. The same measure for `COc1ccc(C(=O)NCCc2nnc(SCC(=O)Nc3ccccc3F)n2C)cc1`: “inactive”.

On to `COc1ccc(C(=O)Nc2ccc(NC(=O)c3cnccn3)cn2)cc1`, for which the molecule was classed as inactive.

`COc1ccc(/C=C(/C#N)S(=O)(=O)c2ccc(C)cc2)cc1`: the result was inactive. The entry for `C/C(CC(=O)NC1CCCCC1)=N\NC(=O)COc1ccc(C)cc1Br` is “inactive”; for `Cc1cc(C(=O)N[C@H](c2ccccc2)[C@@]2(C)C[C@@H]2[C@@H](C)C(=O)Nc2ccc3ccccc3c2)no1` it is “inactive”; for `COCCn1c(=N)c(C(=O)NCc2ccco2)cc2c(=O)n3cc(C)ccc3nc21` it is “inactive”. The entry for `O=C(/C(=C/c1ccc(Cl)cc1)c1nc2ccccc2[nH]1)c1ccccc1` is “inactive”; for `O=C(N/N=C/c1cc(Br)cc(Br)c1O)c1cccc(N2CCCC2=O)c1` it is “inactive”.

In the case of `COc1cc(C#N)ccc1OCC(=O)c1ccc2c(c1)OCCO2`, the result was inactive. The same measure for `CCOC(=O)C(CC)n1cnc2c(nnn2-c2ccc(OC)cc2)c1=O` (stereo not drawn): “inactive”. The same measure for `O=C(Nc1cccc(Br)c1)c1ccc2nc(N3C(=O)CCC3=O)sc2c1`: “inactive”.
